From PubChem BioAssay AID1259415 (National Center for Advancing Translational Sciences (NCATS), 2018) come the findings set out here.

Out of some 410,000 compounds screened, about 18,000 (4.4%) were called active. Not shown: some 7% with an inconclusive outcome. Rule as the data show it: active = activity change below about -60%; inconclusive = no clear call, values can overlap the other calls; inactive = above about -39%. The entries come from a sample that favours actives as a whole.
% is scaled to controls: 0 for no effect and ±100 for the full control effect.

A short description of this test: qHTS Assay for inhibitors of the human cytomegalovirus (HCMV). The conditions noted are these: HFF cells, HCMV-luciferase reporter, 72 h; at 57.5 µM; active compounds read low. The method in brief: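 Cell-based, HFFs, 1000 cells/well, 16 h 37C; cpds in DMSO + HCMV-luc, MOI 1 PFU/cell; 72 h 37C; OneGlo luminescence after 5 min RT; norm. to buffer vs Salinomycin 10uM.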
For the compound `O=C(OCCO)c1cc(Cl)c(C(=O)OCCO)cc1Cl`, the activity change, negative = inhibition is -29.4% (inactive). As for `Cc1ccc(Nc2c(-c3ccc(N(C)C)cc3)nc3nc[nH]n23)cc1`, the activity change, negative = inhibition is -7.65% (inactive). With `Cc1oc2cc3oc(=O)ccc3cc2c1C`, the activity change, negative = inhibition was 57.6% (inactive). On to `O=C(CC1N=C2c3ccccc3N=C(SCc3ccc(F)cc3)N2C1=O)NCc1cccs1` (centres undefined), for which the activity change, negative = inhibition is 30.3% (inactive). Turning to `CC(C)(C)c1ccc(C(=O)NCC(c2ccco2)S(=O)(=O)c2ccc(F)cc2)cc1` (centres undefined), the activity change, negative = inhibition is -16.6% (inactive).

Consider `Cn1c(=O)n(C)c2cc(S(=O)(=O)Nc3ccc(F)cc3)ccc21`, for which the activity change, negative = inhibition was 41.5% (inactive). For `O=C(CCCN1C(=O)/C(=C\c2ccccc2)SC1=S)Nc1ccccc1O`, the activity change, negative = inhibition was -94.8% (active). With `COC(=O)CCNc1ccc2c(c1)OCCO2`, the activity change, negative = inhibition was -79.1% (active). For `CCOc1ccccc1Nc1nnc(SCC(=O)Nc2cc(C)on2)s1`, the activity change, negative = inhibition is 45.8% (inactive). Take `O=C(COc1cc(Cl)c(Cl)cc1Cl)NC(=O)NC1CCCC1`: the activity change, negative = inhibition is 65.3% (inactive). Turning to `CCOC(=O)c1cc(C(=O)Nc2ccc(S(=O)(=O)Nc3ccc(OC)cc3)cc2)nn1C`, the activity change, negative = inhibition is 2.74% (inactive). On to `Cc1cc(C)cc(NC(=O)c2cnc3sc(N4CCCC4)nn3c2=O)c1`, for which the activity change, negative = inhibition was -28.7% (inactive). Regarding `Nc1nonc1-n1nnc(C(=O)N/N=C/c2cc(Br)ccc2O)c1CSC1=NCCS1`, the activity change, negative = inhibition is -103% (active).

`COc1ccc(-c2cc(-c3nc(-c4cc(OC)c(OC)c(OC)c4)no3)[nH]n2)c(OC)c1`: the activity change, negative = inhibition was -68.8% (active).

As to `COc1ccc(C2NC(=S)NC3=C2CCc2ccccc23)cc1OC` (centres undefined), the activity change, negative = inhibition was -13.4% (inactive). To `CCOC(=O)c1ccc(NC(=O)Cn2c(=O)cc(C)c3c(C)nn(-c4cccc(F)c4)c32)cc1` belongs 2.32% (inactive); to `CC(C)(C)C(=O)CSc1ccc(S(=O)(=O)N2CCCC2)cn1`, 0% (inactive).

For the compound `O=C(CSc1nccn1Cc1ccc(Cl)cc1)NCc1ccccc1`, the activity change, negative = inhibition was -18.2% (inactive).

Regarding `CCN(CCCNC(=O)c1cc2c(=O)n(CC)c3ccccc3c2s1)Cc1ccccc1`, the activity change, negative = inhibition is -82.5% (active).

For `CCc1nccn1S(=O)(=O)c1cc(Br)ccc1Br`, the activity change, negative = inhibition is 3.85% (inactive). `CCOc1ccccc1NC(=S)N1CCN(c2cccc(C)c2C)CC1`: the activity change, negative = inhibition is -37.3% (inactive). On to `COc1cc(OC)c(C(=O)NC2CC(C)(C)NC(C)(C)C2)cc1OC`, for which the activity change, negative = inhibition is 37.1% (inactive). Take `CC(=O)N1CCSc2ccc(S(=O)(=O)N3CCC(C)CC3)cc21`: the activity change, negative = inhibition was -33.3% (inactive). Consider `OCCC1CN(Cc2ccc3nsnc3c2)CCN1C1CCCCC1` (centres undefined), for which the activity change, negative = inhibition is 11.1% (inactive).
